# DT40 TDP1 no CPT: qHTS for Inhibitors of human tyrosyl-DNA phosphodiesterase 1 (TDP1): qHTS in cells in absence of CPT; DT40 Tdp1-/- hTDP1 cells, no CPT, ATP luminescence, 48 h; AID 686978, 2013; Potency, µM (series often up to 46.2 µM), for inactives: top-dose activity change, negative = growth inhibition, usual class: inhibitors; hit rate 15% among 420,000; note: nearly all actives have a fitted effect of over 55% in size
#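 Cells were dispensed at 400 per well, compounds added by pin tool, plates incubated ≥48 hr at 37 °C, then CellTiter-Glo added for 30 min at room temperature before luminescence reading. Line: DT40 Tdp1-/- complemented with hTDP1; camptothecin omitted.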
# RORgamma inh: ROR gamma (mouse) transcription inhibition. P51450. Drosophila S2 Gal4-RORgamma UAS-luciferase reporter, 20 h. Potency, µM (top dose mostly 53.6 µM), for the others: at the highest dose activity change, negative = inhibition, hits mostly inhibitors. hit rate 5.4% among 310,000. AID 2551; note: nearly all actives have a fitted effect of over 60% in size
#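 Luminescence from a UAS-regulated Photinus luciferase reporter in stably transfected Drosophila Schneider cells is measured; decreased signal marks ROR gamma inhibition. Fusion expression is induced by 700 uM copper sulfate for 20 hr.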
# Gal4-VP16 FLuc: Gal4-VP16 reporter inhibition counter-screen; hit rate 3.5% among 310,000; Potency, µM (titrated, usually from 53.6 µM), without a hit: at the highest dose activity, negative = inhibition, usual class: inhibitors; Drosophila S2 Gal4-VP16 UAS-luciferase, luminescence, 20 h;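 note: Gal4-VP16 expression switched on by copper sulfate through the metallothionein promoter; nearly all actives have a fitted effect of over 50% in size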
# ELG1 repair inh: inhibitors of ELG1-dependent DNA repair in HEK293T cells; HEK293T ELG1-luciferase reporter, luminescence, 16 h; DNA damage induced by 5-fluorouridine; Potency, µM (series often up to 46.1 µM), for the others: top-dose activity change, negative = inhibition, hits mostly inhibitors; AID 504467; hit rate 2.3% among 330,000; note: nearly all actives have a fitted effect of over 55% in size
#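 DMSO vehicle served as the neutral condition. Each well held 2,000 cells given 5-fluorouridine plus compound; after 16 hr at 37 °C/5% CO2, ONE-Glo was added and luciferase measured 30 min later.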
# ALOX12 inh: inhibitors of human 12S-lipoxygenase ALOX12. Potency, µM (top dose mostly 108 µM), without a hit: at the highest dose activity change, negative = inhibition, actives largely listed as inhibitors. AID 1671190. purified 12hLO, xylenol orange hydroperoxide absorbance. P18054. hit rate 1.1% among 580,000
# Target sequence (P18054 whole entry, looked up): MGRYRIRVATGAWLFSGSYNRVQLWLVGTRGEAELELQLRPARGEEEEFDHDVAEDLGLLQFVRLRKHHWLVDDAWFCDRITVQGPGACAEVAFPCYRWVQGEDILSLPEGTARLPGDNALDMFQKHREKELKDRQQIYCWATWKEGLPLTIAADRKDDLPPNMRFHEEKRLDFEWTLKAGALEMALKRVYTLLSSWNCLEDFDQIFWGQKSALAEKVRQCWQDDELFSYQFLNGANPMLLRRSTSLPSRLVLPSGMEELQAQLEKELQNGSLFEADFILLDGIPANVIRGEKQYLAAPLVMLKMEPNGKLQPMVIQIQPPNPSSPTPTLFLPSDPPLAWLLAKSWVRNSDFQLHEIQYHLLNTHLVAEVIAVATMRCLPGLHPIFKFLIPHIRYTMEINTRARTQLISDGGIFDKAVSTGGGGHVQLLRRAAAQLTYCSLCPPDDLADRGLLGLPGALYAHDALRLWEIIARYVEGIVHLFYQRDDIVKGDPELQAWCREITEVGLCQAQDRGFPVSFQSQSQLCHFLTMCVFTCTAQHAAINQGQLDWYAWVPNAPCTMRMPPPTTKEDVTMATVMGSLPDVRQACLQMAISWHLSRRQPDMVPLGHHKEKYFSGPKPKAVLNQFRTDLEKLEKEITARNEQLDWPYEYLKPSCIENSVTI
#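 Hydroperoxide product was detected by ferrous iron/xylenol orange as the 573 to 405 nm absorbance ratio. Arachidonic acid at 40 uM (final) was turned over for 30 min at room temperature by 150 nM human 12hLO, pH 7.0 Hepes buffer, after 15 min compound preincubation.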
# DT40 TDP1 CPT: growth inhibition of DT40 Tdp1-/-;hTDP1 cells with camptothecin (screen for TDP1 inhibitors); hit rate 12% among 420,000; Potency, µM (top dose mostly 46.2 µM), inactives show at the highest dose activity change, negative = growth inhibition, hits mostly inhibitors; chicken DT40 Tdp1-/-;hTDP1 cells + 20 nM CPT, ATP luminescence, 48 h; AID 686979; note: nearly all actives have a fitted effect of over 55% in size
#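 Cell growth measured by CellTiter-Glo luminescence after a minimum 48 h, 37 C compound exposure with 20 nM CPT in Tdp1-knockout DT40 cells stably expressing hTDP1, seeded 400/well; qHTS titration format.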
# Starred values were filed as active, the others as inactive; ? = inconclusive; · = not tested or not shown; [ ] = remark or other dose. Shown are actives, neighbours in structure and some others; about 15% of the full set was active somewhere. Calls come from the whole dose curve; as a rule, active = well fitted curve in the direction sought with a large enough effect; inconclusive = small, poorly fitted or top-dose-only effect, or another doubt; inactive = no such curve, though single readings can be large; an effect the other way counts as inactive or inconclusive. % is set by controls: 0 for no effect and ±100 for the full control effect; potency is the fitted concentration of half-maximal effect.
SMILES,DT40 TDP1 no CPT,RORgamma inh,Gal4-VP16 FLuc,ELG1 repair inh,ALOX12 inh,DT40 TDP1 CPT
Cc1ccc(N=C2CCCN2Cc2ccccc2)c(C#N)c1,21µM*,-4%,-8%,12%,4%[57.4 µM],?
CC(=O)Nc1cccc(NC(=O)CC2(Cc3nc4ccccc4s3)CCCC2)c1,·,·,·,·,-3%,·
C/C(=N/NC(N)=S)c1ccc([N+](=O)[O-])cc1,·,·,·,·,-73%,·
Clc1cccc(Cl)c1C[n+]1cccc2ccccc21,2.1µM*,·,·,·,154%,2.1µM*
Cc1ccc(NS(=O)(=O)c2ccc(C(=O)NCCCN3CCCC3=O)cc2)cc1C,23µM*,·,·,0%,-29%,13µM*
COc1ccc2nc(/C(C#N)=C/c3ccc(-c4cccc(Cl)c4Cl)o3)[nH]c2c1,·,·,·,·,-1%,·
C#CCN1C(=O)C(O)(CC(=O)/C=C/c2ccco2)c2ccccc21 (stereo not drawn),3.7µM*,30%,?,-13%,?,5.8µM*
O=C(NCCc1ccc(Cl)cc1)C1CCc2nnc(C3CCN(C(=O)c4ccc(Cl)cc4Cl)CC3)n21 (stereo not drawn),·,·,·,·,0%[6.33 µM],·
CC(=O)C1=C(c2ccc(C)cc2)N(C(C)=O)n2c(nnc2C2CCCCC2)S1,?,·,·,·,-2%,?
CN1CCN(CC(O)(c2ccc(Cl)cc2)c2ccc(Cl)cc2)CC1,21µM*,?,?,-15%,?,?
CC(C)Cc1ccc(-c2ccc3nccn3c2)cc1,18µM*,·,·,·,?,?
CC(=O)Nc1ccc(S(=O)(=O)N2C[C@@H]3C[C@H](C2)c2c(-c4ccc(OC(F)(F)F)cc4)ccc(=O)n2C3)cc1,·,·,·,·,22%,·
O=c1[nH]c2ccccc2nc1NCc1ccccc1,-17%,29%,11%,?,13%,9%
CC(=O)Nc1ccc(N=Cc2c(O)c3ccccc3oc2=O)cc1,-11%,0%,-5%,0%,-10%,21µM*
CC(C)[C@H]1COCCS(=O)(=O)N1Cc1ccc(Cl)cc1,?,-25%,-10%,-3%,?,?
COc1cc(/C=N/n2c(C)n[nH]c2=S)ccc1OCc1ccc(F)cc1,18µM*,4µM*,13%,?,?,?
CC(C(=O)Nc1ccccc1)n1nc(-c2ccccc2)c2c(c1=O)CCCC2 (stereo not drawn),·,·,·,·,-8%,·
CC(=O)c1ccc(NC(=O)[C@@]2(CC(=O)O)CC(c3ccc(C)cc3)=NO2)cc1,·,·,·,·,-23%,·
COCCN1CCn2c(nc3cc(NC(=O)c4ccc(OC)cc4)ccc32)C1,21µM*,-13%,-2%,-10%,0%,21µM*
COCC(=O)N1CCC(Oc2ccc(C(=O)N(C)C)cn2)CC1,·,·,·,·,13%,·
CCc1ccc(CNC(=O)c2sc3ncnc(N(C)C4CCCCC4)c3c2C)cc1,?,·,·,·,-17%,?
Oc1c(Cl)cc(Cl)cc1C=Nc1ccc2c(c1)OCCO2,-2%,14µM*,-20%,?,28%,-12%
CCOc1ccc(N/C(=C\C(=O)c2ccccc2)c2ccccc2)cc1,·,·,·,·,-14%,·
O=C(Oc1c(Cl)cc(Cl)c2cccnc12)c1cccc([N+](=O)[O-])c1,3.3µM*,0.28µM*,·,-17%,·,2.9µM*
COc1ccccc1NC(=O)CSc1nnc(C2CCCCC2)n1-c1ccccc1,12µM*,13%,2%,?,-22%,21µM*
COc1ccc(N(Cc2ccccc2)C(=O)c2ccccc2[N+](=O)[O-])cc1,9.2µM*,4%,0%,?,24%,?
O=C(Nc1ccc(-c2ccccc2)cc1)c1ccc2c(c1)OCO2,·,·,·,·,8%,·
Cc1cc(C)n(-c2nc(SCC(=O)NCC3CCCO3)c3c4c(sc3n2)CCCC4)n1 (stereo not drawn),·,?,-24%,10%,·,·
COc1ccccc1CNC(=O)C1CC2Cn3c(nc4cc(Cl)c(Cl)cc43)C2N1C (stereo not drawn),23µM*,·,·,·,11µM*,?
